An excerpt weighted towards active compounds, which were near 2.9% of everything screened.
Fam108B counter: Fam108B inhibition, counter-screen for RBBP9 inhibitors; recombinant Fam108B, FP-Rh probe fluorescence polarization; inhibition, % at 9.51 µM; 300,000 tested, 0.33% active; AID 1947;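 active means inhibition above the screen mean inhibition plus 3 SD, computed separately per campaign, cut at about 18% in these data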;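 further: inhibitors lower polarization as less probe binds the enzyme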
PAFAH2 FP inh: inhibitors of human PAFAH2. recombinant PAFAH2, FP-rhodamine activity probe, fluorescence polarization. inhibition, % at 3.39 µM. Q99487. 340,000 tested, 0.99% active;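 active means inhibition above the mean over all tested compounds plus 3 SD, cut at about 30% in these data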;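 further: inhibitors block probe labeling of enzyme so polarization drops; 0% = enzyme with DMSO and 100% = wells lacking PAFAH2 protein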
pPAFAH FP inh: inhibitors of human plasma PAF acetylhydrolase (pPAFAH). Q13093. recombinant pPAFAH, FP-rhodamine probe fluorescence polarization. inhibition, % at 3.39 µM. 330,000 tested, 1.5% active. AID 463082;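 active means inhibition above the mean inhibition across the screen plus 3 SD, cut at about 25% in these data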;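 further: inhibitors block binding of the rhodamine activity-based probe so polarization drops; 0% = enzyme with DMSO and 100% = wells lacking pPAFAH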
PAFAH1B2 FP inh: inhibitors of human PAFAH1B2. P68402. inhibition, % at 3.39 µM. recombinant PAFAH1B2, FP-rhodamine activity probe, fluorescence polarization. AID 492953. 340,000 tested, 1.2% active;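 active means inhibition above the mean of all tested compounds plus 3 SD, cut at about 24% in these data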;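 further: 0% = enzyme with DMSO and 100% = wells lacking PAFAH1B2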
Target sequence (P68402 whole entry, looked up): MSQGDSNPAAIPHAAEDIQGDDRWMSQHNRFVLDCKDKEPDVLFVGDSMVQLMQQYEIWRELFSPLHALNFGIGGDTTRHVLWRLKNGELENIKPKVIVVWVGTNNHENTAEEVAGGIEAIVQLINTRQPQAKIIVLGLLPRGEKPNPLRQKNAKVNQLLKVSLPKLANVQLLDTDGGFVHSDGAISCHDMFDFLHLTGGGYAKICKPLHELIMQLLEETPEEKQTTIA
PAFAH1B3 inh: inhibitors of human PAFAH1B3; 340,000 tested, 0.28% active; recombinant PAFAH1B3, FP-rhodamine probe, fluorescence polarization; inhibition, % at 3.39 µM; AID 492972; Q15102;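 active means inhibition above the screen-wide average of all tested compounds plus 3 SD, cut at about 25% in these data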;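 further: 0% = enzyme with DMSO only and 100% = wells lacking PAFAH1B3 protein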
Target sequence (Q15102 whole entry, looked up): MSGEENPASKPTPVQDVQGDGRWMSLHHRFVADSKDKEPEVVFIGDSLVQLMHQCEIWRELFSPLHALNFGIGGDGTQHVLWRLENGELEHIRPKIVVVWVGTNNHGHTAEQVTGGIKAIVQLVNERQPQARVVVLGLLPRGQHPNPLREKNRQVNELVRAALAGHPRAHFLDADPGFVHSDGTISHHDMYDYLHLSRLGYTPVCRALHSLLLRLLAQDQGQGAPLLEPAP
PME-1 inh: PME-1 (human) inhibition; inhibition, % at 5.9 µM; recombinant PME-1, FP-Rh probe fluorescence polarization; Q9Y570; 320,000 tested, 0.53% active;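 active means inhibition above the campaign mean of all compounds plus 3 SD, cut at about 26% in these data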;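 further: competitive labeling of PME-1 active site by serine hydrolase directed probe; 0% = PME-1 with DMSO and 100% = wells lacking PME-1 enzyme; inhibitors block probe labeling so polarization falls and inhibition rises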
PAFAH1B3 conf FP: PAFAH1B3 (human) inhibition, confirmed; recombinant PAFAH1B3, FP-Rh activity-based probe, fluorescence polarization; AID 493032; shares compounds with PAFAH1B3 inh; 390 tested, 30% active; inhibition, % at 3.39 µM;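 active means average inhibition over triplicate runs above the hit cutoff set in the earlier primary screen, cut at about 25% in these data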;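 further: 0% = enzyme with DMSO and 100% = wells lacking PAFAH1B3 protein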
* = called active by the depositor; · = no result given; ! = not confirmed by another sample.

SMILES | Fam108B counter | PAFAH2 FP inh | pPAFAH FP inh | PAFAH1B2 FP inh | PAFAH1B3 inh | PME-1 inh | PAFAH1B3 conf FP
Cc1ccc(S(=O)(=O)Nc2nc(C)c(C(=O)Nc3ccccc3)s2)cc1 | -1 | 3 | -1 | 5 | 7 | 1 | ·
C=CCNC(=O)c1onc(CSc2ccc(C)c(C)c2)c1C(=O)O | 6 | 3 | -1 | 5 | 11 | -3 | ·
Cn1c2c(c3ccccc31)CCSC2=O | 0 | -6 | -1 | 3 | 26* | -4 | 24
COc1cc(OC)cc(C(=O)NNC(=O)CCc2ccccc2)c1 | -2 | 0 | -3 | 7 | 0 | 2 | ·
Cc1ccnc(N2C(=O)c3cccc4c([N+](=O)[O-])ccc(c34)C2=O)c1 | 6 | 5 | 11 | 1 | 31* | 14 | 41*
COc1ccc(OC)c(Nc2cc3ccccc3c(=O)[nH]2)c1 | 17 | 12 | 2 | 6 | 38* | 6 | 15
[O-][n+]1onc2c1CCc1c-2nc(-c2ccccc2)n1OCc1ccccc1 | 0 | 6 | 0 | 2 | 4 | 0 | ·
CCOC(=O)c1c(C)oc2c1C(=O)c1ccccc1C2=O | 5 | 5 | 6 | 11 | 30* | 12 | 23
O=C(CSc1ccccc1)N1CCN(S(=O)(=O)c2ccccc2)CC1 | 1 | 7 | 6 | 8 | -7 | 8 | ·
Cc1cccc(C)c1N1C(=O)CC(N2CCN(S(=O)(=O)c3ccccc3F)CC2)C1=O (stereo not given) | · | 5 | 7 | 2 | 9 | · | ·
O=C1C(Cl)=C(Nc2ccc(O)cc2)C(=O)c2ccccc21 | 12 | 9 | 1 | 13 | 27* | 21 | 18
COC(=O)COc1ccc(/C=N/NS(=O)(=O)c2ccccc2)cc1 | 7 | -205 | -4 | 2 | 0 | -1 | ·
Cc1cccc2cc(C#N)c(SCC(=O)NNC(=O)Cc3ccccc3)nc12 | -24 | -19 | 1 | 1 | 0 | 0 | ·
COc1cc2c(C#N)c(N3CCCC3)nc(N)c2c(N)n1 | 2 | 12 | 8 | 10 | 43*! | 14 | 11
O=S(=O)(Nc1ccc(N=Nc2ccc(O)c3ccccc23)cc1)c1ccccc1 | 15 | 12 | 25 | 18 | 36* | 39* | 17
CC1(C)C(=O)OC(c2cccn2-c2ccc([N+](=O)[O-])cc2)C2(CCCCC2)C1=O (stereo not given) | 2 | -2 | 1 | 1 | 48* | 3 | 5
Cc1ccc(NC(=O)CCS(=O)(=O)c2cc3[nH]c(=O)c(=O)[nH]c3cc2C)cc1 | -1 | 1 | 5 | -2 | 0 | 0 | ·
CCOC(=O)/C(N=Nc1sc(C(=O)OCC)c(C)c1C(=O)OCC)=C(\C)O | 1 | · | 2 | · | · | 2 | ·
O=C(Cn1ncc(Cl)c(Cl)c1=O)NC1CCCCC1 | · | 3 | -2 | 1 | 29* | 0 | 21
CCOC(=O)c1c(C)[nH]c(N=Nc2ccc(C)cc2)c1C | 2 | 2 | 2 | 1 | 12 | 3 | ·
COc1cc(-c2nc3c4ccccc4nc(=S)n3[nH]2)cc(OC)c1OC | 4 | -2 | 6 | 5 | 30* | 26 | 25
COc1ccc(C(=O)C[n+]2ccccc2/C=N/O)cc1 | 5 | 8 | 2 | 5 | 26* | 7 | 18
COc1cc(OC)c(C(=O)Nc2ccc(S(=O)(=O)N3CCCCC3)cc2)cc1OC | -2 | 5 | 7 | 6 | 30* | 5 | 25
O=C(NC(=S)N1CCc2ccccc21)C1CCC1 | 3 | 2 | 7 | -1 | 2 | 2 | ·
O=c1c(O)c(-c2ccc(O)cc2)oc2cc(O)cc(O)c12 | 5 | 2 | 21 | 11 | 30* | 12 | 24
SMILES | Fam108B counter | PAFAH2 FP inh | pPAFAH FP inh | PAFAH1B2 FP inh | PAFAH1B3 inh | PME-1 inh | PAFAH1B3 conf FP
O=C1CSC(c2cccnc2)N1c1ccc(Cl)cc1 (stereo not given) | -1 | -5 | -1 | -3 | 6 | 1 | ·
CN(C)Cc1c(C(=O)Nc2ccccc2)[nH]c2ccccc12 | -1 | 3 | 4 | -6 | 10 | 5 | ·
COc1cc(NC(=O)c2cc(-c3ccccc3)nc3c2cnn3C(C)C)cc(OC)c1OC | · | -35 | 4 | 20 | 26* | · | 21
CS(=O)(=O)Nc1ccc(Br)cc1C(=O)c1ccccc1 | 7 | 2 | 4 | 9 | 5 | 3 | ·
CC(=O)N(/N=C1\Sc2ccccc2C1=O)c1ccccc1C | 5 | 4 | -3 | 5 | 41* | -6 | 54*
COc1ccc(/C=C2\C(=O)NC(=O)c3ccccc32)cc1OC | · | 1 | · | 2 | 40* | · | 16

From PubChem
